Reference: PubChem BioAssay (NCI)
Compounds without any hit were thinned out: in the full panel of roughly 83,000, 20% have a hit.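 Negative percent growth values reflect cell death: -40 means 40% of the cells present at the start died, and -100 means all died.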 Unmarked numbers belong to inactive results. The source made the active and inactive calls.

Tested on: SK-MEL-2 melanoma
Assay: NCI-60 one-dose screen, 48 h (100 = growth as untreated, 0 = no growth, -100 = all killed)
Conditions: 10 µM unless noted
Description: Growth inhibition of the SK-MEL-2 human tumor cell line is measured as a screen for anti-cancer activity. Cells are grown in 96 well plates and exposed to the test compound for 48 hours. Compounds are tested at a single concentration, which is 10^-5 M for most compounds. The reported endpoint is percent growth (GI% or GIPRCNT), where numbers from 0 - 100% represent growth inhibition, and numbers from -100% - 0 represent cell death. For example, a value of 40 represents 60% growth inhibition. A value of 0 means no net growth occurred over the course of the experiment. A value of -40 indicates 40% of cells at the beginning of the experiment died by the end of the experiment. A value of -100 means all cells are dead at the end of the experiment.
NCI-60 Human Tumor Cell Lines Screen was performed using the standard one-dose NCI protocol, which is described in more detail at https://dtp.cancer.gov/discovery_development/nci-60/default.htm.
Compounds with GIPRCNT values below 10 were considered active. Activity score was based on GIPRCNT using the following formula: […]
Score is 0 for GIPRCNT values of 100 or above, 50 for GIPRCNT values of 0, and 100 for GIPRCNT values of -100.

First: COc1ccc(C2C(N)=NNC2c2cccc(O)c2)cc1 (stereo not given)
Second: COc1ccc(C2CC(c3ccc(Nc4ccnc5cc(Cl)ccc45)cc3)=NN2C=O)cc1 (stereo not given)
The growth of the first is lower: 87.6% for the first, 92.5% for the second.

Compared with `CN1C(=C2C(=O)OC(C)(C)OC2=O)CCC1C(=O)NCc1ccc(Cl)cc1Cl` (stereo not given), `Cc1nc(/N=C(\N)NC(=O)Nc2cccc(Cl)c2)sc1C` is lower in growth: 91.7% for the first, 72% for the second.

First: COc1ccc(C(=O)n2nc(-c3ccccc3)nc2N)cc1OC
Second: CCOC(=O)Cn1c(=O)c2c(c3ccccc3n2C)n2nnc(-c3ccccc3)c12
The growth of the first is higher: 103% for the first, 98.3% for the second.

Compared with `CCOC(=O)c1[nH]c(C)c(C(=O)OCc2ccccc2C#N)c1C`, `COc1cc(C(=O)c2cc(C)c3[nH]c4ccc(C)cc4c3c2C)cc(OC)c1OC` is lower in growth: 82.3% for the first, 60.4% for the second.

Going from `NCCNc1nc2ccccc2c2c(=O)c3cc(F)ccc3sc12` to `Nc1nc2ccccc2c2c(=O)c3cc(F)ccc3sc12`, the growth falls from 112% to 110%.

First: COc1ccc2[nH]c(-c3ccccc3)c(/C=C(\C#N)S(=O)(=O)c3ccccc3)c2c1
Second: COc1cccc(-c2nc(-c3ccc(NC(=O)c4ccccc4)cc3)[nH]c2-c2ccnc(Br)c2)c1
The growth of the first is higher: 87% for the first, 29.4% for the second.

Going from `COc1cc(C2CC(c3ccc(SC)cc3)=NN2C(C)=O)cc(OC)c1OC` (stereo not given) to `COc1cc(OCc2cccc(-c3ccc(C(O)c4nccs4)cc3)c2C)cc(OC)c1CNCCNC(C)=O` (stereo not given), the growth rises from 65.5% to 122%.

Compared with `C=C1C(=O)O[C@H]2[C@H]1CC/C(COC(=O)CCSSCCC(=O)OC/C1=C/CC[C@@]3(C)O[C@H]3[C@H]3OC(=O)C(=C)[C@@H]3CC1)=C\CC[C@@]1(C)O[C@@H]21`, `C=C1C(=O)O[C@H]2[C@H]1CC/C(COC(=O)CSCC(=O)OC/C1=C/CC[C@@]3(C)O[C@H]3[C@H]3OC(=O)C(=C)[C@@H]3CC1)=C\CC[C@@]1(C)O[C@@H]21` is higher in growth: 52.4% for the first, 68% for the second.

`CNc1nc2c(s1)C(c1cccc(F)c1)CC(=O)N2` (stereo not given) and `Cc1ccc(C(=O)NN2C(=O)CSC2c2cccc([N+](=O)[O-])c2)cn1` (stereo not given) are the same in growth: 100% for the first, 100% for the second.

Compared with `COc1ccc(N)c(N)c1`, `COc1ccc(OC)c(/C=C/C(=O)N/N=C/c2ccc(Cl)cc2)c1` is lower in growth: 121% for the first, 22.3% for the second.

Compared with `COc1ccc(-c2c(C(=O)NS(C)(=O)=O)n(Cc3cccc(C(F)(F)F)c3)c3ccccc23)cc1`, `COc1ccc(-c2cc(-c3ccc(Cl)cc3)c(C#N)c(=O)n2CCCCCC(=O)Nc2ccccc2N)cc1` is lower in growth: 101% for the first, 58.5% for the second.

Compared with `C[C@H]1[C@H]2[C@H]3CC[C@@H]4[C@@]5(C)CC[C@H](O)C(C)(C)[C@@H]5CC[C@@]4(C)[C@]3(C)CC[C@]23CO[C@]1(C)[C@@H](C(=O)/C=C\c1cccnc1)C3`, `C#C[C@]1(O)CC[C@H]2[C@@H]3CC=C4c5sc(Nc6ccccc6)nc5CC[C@]4(C)[C@H]3CC[C@@]21C` is lower in growth: 87.3% for the first, 16.7% for the second.

Compared with `Fc1cc(-c2nnc3sc(-c4ccc(Cl)cc4Cl)nn23)c(Cl)cc1Cl`, `NCCCNc1nc2ccc(Cl)cc2c2c(=O)c3cc(F)ccc3sc12` is higher in growth: 94.7% for the first, 104% for the second.

First: CCS(=O)(=O)c1ncnc2nc[nH]c12
Second: CCN1C(=O)N(CC)C2Nn3c(s/c(=C4\C(=O)N(CCC(C)C)c5ccccc54)c3=O)=NC21 (stereo not given)
The growth of the first is higher: 100% for the first, 87.7% for the second.

Compared with `COc1cc2cc(Oc3ccc(NC(=O)Nc4cccc(C(F)(F)F)c4)cc3)c(C)nc2cc1OCCN1CCOCC1`, `CC(C)C(=O)Nc1ccc(-c2nc(-c3cccc(OCCN4CCOCC4)c3)c(-c3ccnc(Br)c3)[nH]2)cc1` is lower in growth: 78.6% for the first, 36.2% for the second.

Going from `Cc1ccc(/C=C2\Oc3ccc(O)c(O)c3C2=O)cc1` to `Cn1cc(C(=O)c2nc(-c3cn(C)c4ccc(F)cc34)no2)c2cc(F)ccc21`, the growth rises from 87.6% to 102%.

In the case of `O=[N+]([O-])c1ccccc1NCSc1ccc(Cl)cc1`, the growth is reported as 114%.

With `CCc1ccc(Oc2c(-c3ccc(OCc4ccc(Cl)cc4)cc3O)nn(C)c2C(F)(F)F)cc1` the growth was -30.7% (active).
With `O=c1[nH]c2c(ccc3cnccc32)c2c1CCC2` the growth was -15.9% (active).
For `O=C(O)c1cn(C2CC2)c2cc(N3CCN(C(=O)Nc4nc(-c5ccc(Cl)cc5)cs4)CC3)c(F)cc2c1=O`, the growth was -18.9% (active).
`c1ccc2cc(C[n+]3ccn(CCCCCCCCCCCCn4cc[n+](Cc5ccc6ccccc6c5)c4)c3)ccc2c1` was tested, and the growth was -69.9% (active).
In the case of `CC1=C([Se]CC(OC(=O)[C@@H](CSSC(C)(C)C)NC(=O)OC(C)(C)C)C(=O)NC(C)(C)C)C(=O)c2ccccc2C1=O` (stereo not given in full), the growth is reported as 7.82% (active).
For `O=C(Nc1ccc(F)cc1F)c1cc(F)ccc1O`, the growth was -20% (active).
For `O=C(O)c1cn(C2CC2)c2cc(N3CCN(C(=O)Nc4nc(-c5ccccc5)cs4)CC3)c(F)cc2c1=O`, the growth was -10.8% (active).
